# Sampled rows, rich in hits. Any-hit rate of the full collection: about 4.6%.
# proKLK7 act: proKLK7 zymogen activators, primary screen, biochemical, fluorescence intensity | Kallikrein-7 (Homo sapiens), P49862 | purified proKLK7, EDANS-DABCYL substrate fluorescence; 100% is mature enzyme control, 0% vehicle | activation, % at 7 µM | 370,000 tested, 0.9% active;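 active means activation above the mean of all tested compounds plus 3 SD, computed per campaign excluding outliers beyond control limits, cut at about 13% in these data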
# ADAM10 inh: human ADAM10 inhibitors, primary screen, biochemical, QFRET, HTS; Disintegrin and metalloproteinase domain-containing protein 10 (Homo sapiens), O14672; inhibition, % at 7 µM; 370,000 tested, 0.62% active; AID 720582, 2013; recombinant ADAM10, EDANS/DABCYL FRET peptide cleavage, 3 h;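 active means inhibition above a per-campaign cutoff equal to the mean of compounds falling between control-based bounds plus 3 SD, cut at about 20% in these data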;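 further: 0% = DMSO wells while the 100% control is not disclosed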
# Target sequence (O14672 214-748 limits assumed): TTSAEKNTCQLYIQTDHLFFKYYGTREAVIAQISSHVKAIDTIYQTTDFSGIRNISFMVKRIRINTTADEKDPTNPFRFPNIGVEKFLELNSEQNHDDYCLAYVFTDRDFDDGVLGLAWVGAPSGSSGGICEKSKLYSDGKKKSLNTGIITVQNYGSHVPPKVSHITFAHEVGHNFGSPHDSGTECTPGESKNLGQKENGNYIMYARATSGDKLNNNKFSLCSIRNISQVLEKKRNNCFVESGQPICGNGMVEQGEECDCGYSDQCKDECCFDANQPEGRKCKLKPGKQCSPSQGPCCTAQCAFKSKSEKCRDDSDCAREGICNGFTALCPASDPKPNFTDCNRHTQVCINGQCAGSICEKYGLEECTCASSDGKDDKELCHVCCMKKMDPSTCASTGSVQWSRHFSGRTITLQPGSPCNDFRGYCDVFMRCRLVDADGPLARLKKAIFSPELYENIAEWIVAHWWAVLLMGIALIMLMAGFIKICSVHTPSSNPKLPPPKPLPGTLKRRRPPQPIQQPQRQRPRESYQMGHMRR
# ADAM17 inh: ADAM17 inhibitors, primary screen, biochemical, QFRET; recombinant ADAM17, EDANS/DABCYL FRET peptide cleavage; 370,000 tested, 0.83% active; inhibition, % at 6.95 µM;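 active means inhibition above the mean of compounds lying between control limits plus 3 SD, set per campaign, cut at about 8.5% in these data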;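 further: 0% = DMSO-only wells as the low control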
# FAS-TE inh: FAS thioesterase domain inhibitors, primary screen, biochemical, fluorescence intensity, uHTS; Fatty acid synthase (Homo sapiens), P49327; recombinant FAS-TE, OMFH fluorogenic substrate, fluorescence endpoint; inhibition, % at 15 µM; 360,000 tested, 0.67% active; AID 602261, 2012;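 active means compounds whose normalised, plate-corrected inhibition of enzyme fluorescence in the single-dose primary screen is 50% or more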;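 further: 0% = DMSO with enzyme and 100% = substrate without enzyme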
# NR3A LBD binder: binders of NR3A ligand-binding domain, primary screen, biophysical, differential scanning fluorimetry, uHTS; NR3A LBD differential scanning fluorimetry, Tm shift; 0% = protein alone, 100% = glycine-bound protein; Tm shift relative to glycine control, % at 25 µM; 340,000 tested, 2.5% active;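 active means melting temperature shift of at least 10% of the positive control shift, at one fixed dose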
# An asterisk follows results filed as active; i = inactive; x = no result shown.
SMILES,proKLK7 act,ADAM10 inh,ADAM17 inh,FAS-TE inh,NR3A LBD binder
Cc1sc(NC(=O)c2sc3nc4c(C)cccc4cc3c2N)c(C#N)c1C,-0.8,-26.3,-8.3,-10.0,19.1*
O=[N+]([O-])c1ccc(/C=C/c2ccc3cccc([N+](=O)[O-])c3n2)cc1,-0.5,7.4,8.6,17.2,23.2*
COc1ccc(Cn2c(SCc3cc(C)ccc3C)nc3cc(OC)c(OC)cc3c2=N)cc1,-0.5,-2.8,1.7,38.5,-2.6
CCOC(=O)C1=C(C)NC(=O)NC1c1cc(Br)c(O)c(OC)c1 (stereo unspecified),0.4,-2.1,-5.0,-3.1,0.5
CSc1n[nH]c(-c2cccs2)n1,0.1,2.6,-2.1,x,x
O=C(CN1C(=O)NC2(CCCC2)C1=O)N1CCN(S(=O)(=O)c2cccc(F)c2)CC1,-0.5,8.8,3.2,-4.4,15.9*
O=C(Nc1ccc2c(c1)oc1ccccc12)c1cccnc1,-0.2,0.3,0.5,0.6,16.9*
COc1cccc(CNc2cc(C)ccn2)c1O,-0.9,0.7,-1.2,-2.4,1.7
COc1cc2nc(SCc3ccc(Cl)cc3Cl)n(Cc3cccs3)c(=N)c2cc1OC,-1.0,5.4,-0.1,30.3,22.1*
CCOC(=O)c1[nH]c2ccc(F)cc2c1NC(=O)c1ccccc1C(=O)O,1.8,-17.1,-6.5,-6.2,1.6
Cn1c2ccccc2c2cc(/C=N/NC(=O)c3ccc(O)cc3O)ccc21,x,x,x,5.8,30.2*
O=C(Nc1ccc(OCC(F)(F)C(F)F)c(C(F)(F)F)c1)c1ccccc1O,-3.1,-15.3,-1.9,9.3,33.5*
COc1ccc(-c2nn(-c3ccccc3)cc2/C=N/n2cnnc2)cc1OC,1.0,-5.3,-4.8,-5.6,0.1
O=C(/C(N=Nc1cccc([N+](=O)[O-])c1)=C(/O)c1ccc(Br)cc1)C(F)(F)F,x,x,x,63.7*,x
FC(F)(F)c1ccccc1NC(=S)OCCN1CCCC12CCC(c1ccccc1)CC2 (stereo unspecified),x,3.8,5.1,x,x
Cn1nc(C(F)(F)F)c2cc(C(=O)Nc3ccc(C(F)(F)F)cc3)sc21,-0.6,1.0,0.1,34.8,15.4*
CC(C)C[C@H](NC1(C(=O)NC2CCCCC2)CCCCC1)C(=O)NCCc1c[nH]c2ccccc12,x,3.9,-1.3,x,x
COc1cc(OC)c2ccc(=O)oc2c1C(CCN1CCOCC1)c1ccc2c(c1)OCO2 (stereo unspecified),0.9,-16.2,-7.1,12.4,15.4*
O=C(Nc1cc(S(=O)(=O)N2CCCCC2)ccc1Cl)c1ccccc1NS(=O)(=O)c1ccc(F)cc1,0.6,-55.5,-33.4,15.2,20.8*
CCNC(=O)N1C(=O)C2(OCCO2)c2ccccc21,0.2,-3.8,-3.9,-6.5,-0.4
CSc1nc2ccc(NC(=O)c3cc4ccccc4o3)cc2s1,0.0,0.9,-1.7,-7.9,19.4*
CCNC(=S)Nc1ccc2c(c1)oc1ccccc12,0.6,7.9,-1.8,9.4,10.2*
CSc1nnc2c(n1)C[C@H](c1ccccc1)[C@@H](C)[C@@H](C(=O)N1CCCC1)C2,0.3,-7.0,-0.1,x,x
Cc1ccc(-c2[nH]nc(N)c2N=Nc2cccc(Cl)c2C)cc1,0.5,7.1,4.4,20.2,28.0*
CN(Cc1ccccc1)C(=O)OCc1cn(Cc2cc(F)ccc2F)nn1,-0.1,0.1,-1.5,x,x
SMILES,proKLK7 act,ADAM10 inh,ADAM17 inh,FAS-TE inh,NR3A LBD binder
O=C(Nc1cccc(C(=O)N2CCOCC2)c1)c1cccnc1,0.2,5.8,1.3,-6.3,10.5*
COc1ccc(NC(=S)Nc2cc(C)[nH]n2)cc1Cl,-0.1,-3.0,-1.9,-3.3,12.1*
COc1ccc(/C=C/C(=O)OCc2csc(-c3ccccc3)n2)cc1OC,-5.8,-16.7,-5.8,26.1,17.6*
N#C/C(=N\Nc1cccc(C(F)(F)F)c1)C(=O)c1ccsc1,0.0,18.4,5.5,11.8,16.4*
O=c1c2cc(N3CCOCC3)ccc2[nH]c(=S)n1CCc1ccccc1,0.6,-26.2,-13.5,12.0,1.2
CCOc1ccc(N(CC(=O)Nc2cccnc2)S(=O)(=O)c2ccc(C)cc2)cc1,0.4,2.1,-0.5,0.5,15.5*
CN(C)c1nc(N/N=C/c2ccccc2O)nc(Nc2ccc(F)cc2)n1,-0.8,4.0,-1.9,9.9,37.6*
C=CC[C@H](CC(=O)N(CCO)Cc1ccccc1)C(=O)N[C@H](COC(=O)[C@@H](CC=C)CC(=O)OC(C)(C)C)Cc1ccccc1,0.3,14.1,4.9,17.3,-6.5
CC(=O)Nc1ccc(S(=O)(=O)NCCCCNS(=O)(=O)c2ccc(NC(C)=O)cc2)cc1,-0.9,3.8,-6.1,3.3,0.5
CN1CCN(CC(=O)Nc2nc(-c3ccccc3)cs2)CC1,0.3,4.3,-2.5,-11.3,13.1*
COc1ccccc1Nc1nc(-c2cccc([N+](=O)[O-])c2)cs1,0.1,12.1,2.7,46.0,32.5*
COc1cccc(/C=N/n2nnnc2N)c1OCC#N,2.2,-109.8,-22.7,-5.5,13.3*
COC(=O)[C@]12C[C@H](CC(=O)N3CCC(c4ccccc4)CC3)C(=O)N(CCc3ccc(OC)c(OC)c3)C1=C[C@H](C(C)(C)C)O[C@@H]2C,-0.3,11.6,5.4,x,x
Cc1ccc(C(=O)NC(C)CCc2ccccc2)cc1[N+](=O)[O-] (stereo unspecified),-0.6,6.8,8.1,74.5*,-1.0
O=C(CCn1nnc(-c2cccs2)n1)NCc1cccs1,0.3,-5.0,-0.5,x,x
O=C1c2ccccc2NC(c2ccccc2)N1Cc1ccccc1 (stereo unspecified),9.4,i,-299.7,9.7,-0.3
CCOc1ccc(NC(=O)Nc2nc3ccc(S(C)(=O)=O)cc3s2)cc1,0.0,-2.9,-4.7,-0.2,30.5*
CCOc1ccc(C(=O)/C=C/c2cn(CN3CCN(C)CC3)c3ccccc23)cc1,-2.5,-52.9,-29.2,-0.4,32.1*
COC(=O)c1cc(S(=O)(=O)N2CCN(c3ccc([N+](=O)[O-])cc3)CC2)c[nH]1,0.0,9.2,1.4,14.3,207.0*
C=CC[C@@H]1NN2C(=O)[C@@H](CCc3ccccc3)[C@@H]3c4ccccc4C=NN3[C@@H]2c2ccccc21,0.1,3.1,-0.5,x,x
CCOC(=O)CC[C@H]1CC[C@]2(CCCN(S(=O)(=O)c3ccccc3)C2)O1,0.0,-6.8,-1.9,x,x

# Bioassay records as filed in PubChem.
